# Results as given in PubChem BioAssay.
# Activity calls are given as the source filed them.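 The calls were made as follows, unless noted: active = NADPH fluorescence slope more negative than the mean of all samples by about 3 SD, 99.7% confidence; inactive = the rest.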
# Tests used:
# [1] = inhibitors of TNFa-induced NFkB p65 translocation, primary screen, imaging, HUVEC, MLSMR starter and 10KST1 sets (AID 438;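 active = inhibition above 20% together with a positive visual image hit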;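 also: compound added about 3h40 before a 20 min TNFalpha stimulation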;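 as to inhibition: signal is the nuclear over cytoplasmic p65 intensity ratio per well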); details: HUVEC TNFa-induced p65 nuclear translocation; cell count: measured here: nuclei count (cytotoxicity indicator), at 2.08 µM; inhibition: at 2 µM, stronger effect = higher value, 0% TNFa-plus-vehicle, 100% no-TNFa wells
# [2] = reduction of polyQ htt aggregates in cells – imaging, exon1htt(103Q)mCFP cells, high-content imaging, primary screen (AID 483;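 active = visual image review flags a hit and inhibition of aggregation exceeds 20%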;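 also: compound exposure lasted 3 days before fixation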;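 as to nuclei count: percent of the per-plate median nuclei count of sample wells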); details: exon1htt(103Q)mCFP cell line, aggregate imaging, at 2 µM; inhibition of aggregation: stronger effect = higher value; nuclei count: measured here: cell count, toxicity
# [3] = endothelial E-selectin expression blockers – imaging, HUVEC, immunofluorescence, MLSMR starter and 10KST1 sets, primary screen (AID 487;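 active = visually confirmed hit in the image check and inhibition above 20%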;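 as to inhibition: signal is fraction of cell area covered by stained E-selectin grains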;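 as to nuclei count: 100% = median nuclei count of all wells on the same plate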); details: HUVEC TNFalpha-induced E-selectin immunofluorescence imaging, at 2 µM; inhibition: stronger effect = higher value; nuclei count: measured here: cell number, toxicity
# [4] = molecular target: Voltage-gated potassium channel subunit beta-2 (Rattus norvegicus) (UniProt P62483); assay: inhibitors of rat Kvbeta2 reductase activity – biochemical, NADPH fluorescence, primary screen (AID 622;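 active = fluorescence slope higher than the sample average by over 3 SD, cut at about -0.22 in these data, passing the limit was not always enough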;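 also: slope of raw intensity against log time taken from 70 to 1610 s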); details: recombinant KvBeta, 4-cyanobenzaldehyde reduction, at 10 µM, stronger effect = higher value
# [5] = molecular target: Voltage-gated potassium channel subunit beta-2 (Rattus norvegicus) (UniProt P62483); assay: enhancers of rat Kvbeta2 NADPH turnover – biochemical, NADPH fluorescence, primary screen (AID 623); details: Recombinant KvBeta, NADPH fluorescence decrease slope, 10 min; at 10 µM; stronger effect = lower value;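 also: fluorescence intensity change per second fitted from 20 to 320 s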
# [6] = molecular target: Alpha-2C adrenergic receptor (Homo sapiens) (UniProt P18825); assay: compounds altering alpha2C-coupled GIRK flux – cell-based, HEK293 alpha2C/GIRK1/2, thallium flux, primary screen (AID 624;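 active = fluorescence slope after compound addition differing from the mean of all screened samples at 99.7% confidence, in either direction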;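 also: slope of fluorescence ratio to pre-addition baseline per second over 15 to 24 s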); details: thallium flux BTC fluorescence, at 10 µM, actives lie on both sides
# [7] = blockers of RIG-like receptor reporter activation – cell-based, Sendai virus stimulus, luciferase, 10K MLSCN set, TLR/RLR signaling modifier project, primary screen (AID 602276;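 active = inhibition at or above 50% at 10 µM; inactive = inhibition below 50%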;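 also: firefly luciferase from ISG56 promoter only with Renilla not read in this screen; 0% = Sendai virus plus DMSO and 100% = medium plus DMSO without virus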); details: HEK293 RL24 IRF3 luciferase reporter, at 10 µM, stronger effect = higher value
# [8] = TLR3 IRF3 reporter activation blockers – cell-based, poly I:C stimulus, luciferase, 10K MLSCN set, primary screen (AID 602277;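 active = inhibition of the reporter signal at or above 50%; inactive = inhibition below 50%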); details: HEK293-TLR3 RL24 IRF3 luciferase reporter, at 10 µM, stronger effect = higher value
# Voltage-gated potassium channel subunit beta-2 (Rattus norvegicus), sequence (P62483 whole entry, looked up): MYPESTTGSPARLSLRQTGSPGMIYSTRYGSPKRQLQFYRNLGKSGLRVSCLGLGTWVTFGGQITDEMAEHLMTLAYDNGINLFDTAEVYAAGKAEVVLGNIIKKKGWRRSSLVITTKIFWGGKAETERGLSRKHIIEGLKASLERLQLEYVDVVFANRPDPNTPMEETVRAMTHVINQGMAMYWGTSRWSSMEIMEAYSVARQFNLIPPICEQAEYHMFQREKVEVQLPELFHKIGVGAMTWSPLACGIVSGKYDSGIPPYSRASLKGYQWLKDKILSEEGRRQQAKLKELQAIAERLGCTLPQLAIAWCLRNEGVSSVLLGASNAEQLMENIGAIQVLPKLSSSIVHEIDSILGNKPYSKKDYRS
# Alpha-2C adrenergic receptor (Homo sapiens), sequence (P18825 whole entry, looked up): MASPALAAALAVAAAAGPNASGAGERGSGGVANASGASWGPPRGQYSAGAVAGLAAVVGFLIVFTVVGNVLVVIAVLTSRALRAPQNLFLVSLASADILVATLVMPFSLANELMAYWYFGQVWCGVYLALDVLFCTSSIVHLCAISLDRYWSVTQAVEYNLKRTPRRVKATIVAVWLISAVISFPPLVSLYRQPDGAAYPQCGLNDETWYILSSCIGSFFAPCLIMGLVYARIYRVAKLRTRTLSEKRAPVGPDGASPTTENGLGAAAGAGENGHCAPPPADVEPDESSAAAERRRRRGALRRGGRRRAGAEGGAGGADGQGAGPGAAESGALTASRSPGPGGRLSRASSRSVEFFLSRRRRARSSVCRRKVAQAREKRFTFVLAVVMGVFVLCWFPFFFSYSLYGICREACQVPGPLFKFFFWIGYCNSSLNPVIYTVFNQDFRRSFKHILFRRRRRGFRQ
SMILES,cell count [1],inhibition [1],inhibition of aggregation [2],nuclei count [2] [%],inhibition [3],nuclei count [3] [%],fluorescence slope [4],NADPH fluorescence slope [5],slope [6],inhibition [7],inhibition [8]
CCCCCn1c(CN2CCN(c3cccc(Cl)c3)CC2)nc2c1c(=O)n(C)c(=O)n2C,775,0.9% (inactive),-13% (inactive),109,-32.5% (inactive),113,-0.371 (inactive),-6e-05 (inactive),0.00648 (inactive),-3% (inactive),-10.4% (inactive)
CCc1c(C)nc2ncnn2c1NCCc1ccc(OC)c(OC)c1,447,-1.6% (inactive),-8% (inactive),95.4,7.1% (inactive),97.7,-0.323 (inactive),-7.8e-05 (inactive),0.00477 (inactive),8.69% (inactive),-1.81% (inactive)
CCc1ccc(NC(=O)CSc2nnc(Cc3cccn3C)n2-c2ccc(OC)cc2)cc1,891,7.4% (inactive),-2.2% (inactive),111,-54.1% (inactive),117,-0.609 (inactive),1.4e-05 (inactive),0.00529 (inactive),20.1% (inactive),23.6% (inactive)
CCCCOc1ccc(CSc2n[nH]c(C)n2)cc1,243,0.2% (inactive),-0.4% (inactive),86.8,5.3% (inactive),96.6,-0.435 (inactive),2.4e-05 (inactive),0.00825 (inactive),-55.7% (inactive),-90.2% (inactive)
COc1cccc(N2CCN(Cc3cccnc3)CC2)c1,621,-1% (inactive),-21.4% (inactive),96.6,15.6% (inactive),87.2,-0.364 (inactive),-6e-05 (inactive),0.00629 (inactive),6.56% (inactive),11.4% (inactive)
c1ccc(CC2CCN(c3nc4ccccc4n4nnnc34)CC2)cc1,373,-13.8% (inactive),-7.8% (inactive),102,-63.7% (inactive),114,-0.312 (inactive),-3.7e-05 (inactive),0.00583 (inactive),7.26% (inactive),13.6% (inactive)
CCOC(=O)c1cccc(NC(=O)CSc2nnc(-c3cccnc3)n2CC)c1,517,-6.7% (inactive),1.2% (inactive),82.2,-12.8% (inactive),112,-0.506 (inactive),-2.6e-05 (inactive),0.00514 (inactive),12.5% (inactive),11.6% (inactive)
CCN(CC)CCNC(=O)CCn1c(=S)[nH]c2cc3c(cc2c1=O)OCO3,380,-3% (inactive),-16.9% (inactive),99.9,7.2% (inactive),114,-0.501 (inactive),-2.4e-05 (inactive),0.00645 (inactive),-5.94% (inactive),28.2% (inactive)
CC(CCC(=O)Nc1nncs1)C(=O)O (stereo not drawn),527,-0.8% (inactive),1.4% (inactive),97,-52.1% (inactive),123,-0.535 (inactive),-5.2e-05 (inactive),0.00611 (inactive),9.72% (inactive),20.3% (inactive)
COc1cccc(CN2CCN(C(=O)CC(C)C)CC2)c1,448,2.2% (inactive),-3.8% (inactive),118,-45.8% (inactive),132,-0.241 (inactive),2.2e-06 (inactive),0.00544 (inactive),10.5% (inactive),4.9% (inactive)
O=C(OCC(=O)N1CCc2ccccc21)C1=COCCO1,341,-3.1% (inactive),8.9% (inactive),86.5,-37% (inactive),113,-0.633 (inactive),-7.8e-06 (inactive),0.00715 (inactive),-12.3% (inactive),-46.6% (inactive)
Cc1cccc(Nc2ncc3c(n2)CC(c2ccco2)CC3=O)c1 (stereo not drawn),386,-1% (inactive),-7% (inactive),84.1,-29% (inactive),187,-0.378 (inactive),-1.7e-05 (inactive),0.003 (inactive),-2.61% (inactive),-12.4% (inactive)
N#CC1=C(N)SC(N)=C(C#N)C1c1ccc(C(F)(F)F)cc1,520,-1.5% (inactive),-11.9% (inactive),114,-69.1% (inactive),187,-0.472 (inactive),2.9e-05 (inactive),0.00688 (inactive),-1.4% (inactive),-49.4% (inactive)
Cc1ccc(-c2nnc(SCC(=O)N3c4ccccc4NC(=O)C3(C)C)n2N)cc1,809,-0.7% (inactive),-26.4% (inactive),93.6,-92% (inactive),120,-0.361 (inactive),-2.3e-05 (inactive),0.00498 (inactive),-12.6% (inactive),-5.26% (inactive)
CCOC(=O)C1=C(NC#N)OC(C)=C(C)C1c1ccc(O)cc1 (stereo not drawn),276,1% (inactive),-12.7% (inactive),117,15.8% (inactive),100,-0.487 (inactive),-1.5e-05 (inactive),0.00651 (inactive),20.5% (inactive),18.3% (inactive)
CCn1nnc(NC(=O)c2ccc(-c3ccc(Cl)cc3)o2)n1,391,-6.7% (inactive),-20% (inactive),129,-101% (inactive),208,-0.488 (inactive),-7.1e-05 (inactive),0.00611 (inactive),-111% (inactive),-103% (inactive)
COc1cccc(-n2ccnc2SCC(=O)N2CCc3ccccc32)c1,565,-7.6% (inactive),3% (inactive),108,1.1% (inactive),89.7,-0.536 (inactive),-1e-05 (inactive),0.00609 (inactive),-3.01% (inactive),-5.47% (inactive)
Cc1cccc(C2CC(c3ccc(Br)cc3)Nc3nc(N)nn32)c1 (stereo not drawn),683,-15.7% (inactive),-3% (inactive),95.1,-5.8% (inactive),105,-0.443 (inactive),-5.3e-05 (inactive),0.00633 (inactive),20.8% (inactive),25.1% (inactive)
CC(=O)Nc1c(O)nc(SCC(=O)Nc2nnc(CC(C)C)s2)[nH]c1=O,780,-3.3% (inactive),0% (inactive),114,-41% (inactive),104,-0.541 (inactive),1.8e-05 (inactive),0.00412 (inactive),-9.44% (inactive),-13.3% (inactive)
O=C(Cn1ccc2ccccc2c1=O)Nc1ccc2c(c1)OCO2,231,-1.8% (inactive),1% (inactive),103,0% (inactive),91.4,-0.602 (inactive),-4.5e-05 (inactive),0.00747 (inactive),0.207% (inactive),-4.72% (inactive)
CC(CN(C)Cc1ccccc1)OC(=O)c1ccc2c(c1)OCCO2 (stereo not drawn),596,0% (inactive),-0.4% (inactive),126,-40.2% (inactive),109,-0.48 (inactive),-5.1e-05 (inactive),0.00539 (inactive),8.96% (inactive),8.88% (inactive)
CCOC(=O)C1(C)NC(c2ccc(OC)c(OC)c2)C2C(=O)N(CC)C(=O)C21 (stereo not drawn),369,-8.4% (inactive),29.1% (inactive),105,-211% (inactive),182,-0.598 (inactive),-9.8e-06 (inactive),0.00547 (inactive),1.25% (inactive),14.3% (inactive)
COC(=O)CSc1ncccc1-c1nc2ccccc2[nH]1,473,-4.5% (inactive),-2% (inactive),111,-48.5% (inactive),99.2,-0.512 (inactive),3.1e-05 (inactive),0.00493 (inactive),-16.6% (inactive),-32.8% (inactive)
CC1CN(C(=O)CSc2nnc(-c3ccncc3)n2-c2ccccc2)CC(C)O1 (stereo not drawn),447,2.9% (inactive),4% (inactive),101,71.2% (active),124,-0.605 (inactive),5.9e-06 (inactive),0.00638 (inactive),20.7% (inactive),24.3% (inactive)
Cc1c(C)n(C)c2ccc(C(=O)NCc3cccs3)cc12,461,-9.2% (inactive),19.4% (inactive),83.8,11.8% (inactive),93.5,-0.505 (inactive),-3e-05 (inactive),0.00486 (inactive),-5.31% (inactive),-32.8% (inactive)
Cc1ccc(C(C)C)c(OCCn2c(=O)oc3ccccc32)c1,540,-5.9% (inactive),0.7% (inactive),89.4,-32.5% (inactive),77.7,-0.416 (inactive),2.5e-05 (inactive),0.00298 (inactive),-13.6% (inactive),-27.2% (inactive)
COc1ccc(Cl)cc1S(=O)(=O)N1CCN(c2ccc(F)cc2)CC1,657,-1.1% (inactive),-29.1% (inactive),101,36.7% (inactive),137,-0.319 (inactive),-1.3e-05 (inactive),0.00495 (inactive),46.4% (inactive),0.0275% (inactive)
C=CCn1c(SCC(=O)NC2CCCCC2)nnc1-c1sc(N)nc1C,639,-7.3% (inactive),-12.7% (inactive),101,-100% (inactive),125,-0.516 (inactive),-3.2e-05 (inactive),0.00387 (inactive),16.9% (inactive),16.4% (inactive)
